Source: PubChem BioAssay
VACV Venus inh – vaccinia inhibition (Venus reporter); Vaccinia virus Venus reporter expression, fluorescence; Potency, µM (doses to about 36.5 µM), hits mostly inhibitors; 330,000 compounds, 0.46% hits; AID 720580; calls by dose curve; tested in A549 cells; also: nearly all actives have a fitted effect of over 30% in size
HCMV antiviral – blocks human cytomegalovirus replication | HFF cells, HCMV-luciferase reporter, 72 h; active compounds read low | activity change, negative = inhibition, % at 57.5 µM | 410,000 compounds, 4.5% hits | AID 1259415; in the data active = activity change below about -60%; inconclusive = no clear call, values can overlap the other calls; inactive = above about -39%
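Two-dose cell screen: HFF monolayers treated with compounds and infected with luciferase-expressing HCMV at 1 PFU/cell, 72 h at 37C, then lysed for luciferase measurement.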
Vaccinia mCherry – vaccinia inhibition (mCherry reporter) | 310,000 compounds, 0.63% hits | Potency, µM (series often up to 36.5 µM), usual class: inhibitors | Vaccinia virus mCherry reporter infection, fluorescence; calls by dose curve; tested in A549 cells; also: nearly all actives have a fitted effect of over 35% in size
Sm TGR inh – inhibitors of Schistosoma mansoni thioredoxin glutathione reductase | purified TGR, DTNB reduction, TNB absorbance 405 nm | Potency, µM (series often up to 114 µM), actives largely listed as inhibitors | 360,000 compounds, 3% hits | AID 485364; also: nearly all actives have a fitted effect of over 60% in size
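First, TGR (20 nM dispensed) and NADPH were mixed with compound. Second, a 15 min room-temperature incubation followed. Third, further NADPH and then DTNB were added to start the reaction. Finally, TNB absorbance was monitored kinetically.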
HCV inhibitor – blocks hepatitis C virus. Huh7.5.1 HCVcc-Cre infection, luciferase reporter, 44 h. 340,000 compounds, 3.4% hits. Potency, µM (series often up to 41.8 µM), actives largely listed as inhibitors
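A cell-based infection assay in which seeded cells (1,000 per well) receive test compound after 4 h, are inoculated with HCVcc-Cre at approximately 0.5 moi, and are incubated 44 h before luminescence detection.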
FMDV inh – foot and mouth disease virus antiviral activity; FMDV antiviral cell-based qHTS; Potency, µM (highest dose often 57.9 µM), hits mostly inhibitors; 410,000 compounds, 1.2% hits; AID 1159524; calls by dose curve; tested in HEK293T cells; also: read-out not given here; nearly all actives have a fitted effect of over 45% in size
A number is an active result; [ ] = remark or other dose. Only some compounds are listed: those with a hit (about 9.3% of all), similar ones and a draw of the others. Unless noted, calls follow the shape of the dose curve; as a rule, active = well fitted curve in the direction sought with a large enough effect; inconclusive = small, poorly fitted or top-dose-only effect, or another doubt; inactive = no such curve, though single readings can be large; an effect the other way counts as inactive or inconclusive.

For Cc1ccc2c(c1)[nH]c1c(N3CCN(Cc4ccccc4)CC3)ncnc12 the results were VACV Venus inh inconclusive, HCMV antiviral -85, Vaccinia mCherry inconclusive, Sm TGR inh inactive and HCV inhibitor 3.2µM.
COc1ccc(C(=O)N[C@H](C(=O)Nc2sccc2C(N)=O)C(C)C)cc1 was read as VACV Venus inh inactive, HCMV antiviral inconclusive, Vaccinia mCherry inactive, Sm TGR inh inactive, HCV inhibitor inactive and FMDV inh inactive.
Screening COc1ccc(-c2cc(C(F)(F)F)nc(SCC(=O)NCc3ccco3)n2)cc1OC returned VACV Venus inh inactive, HCMV antiviral inactive, Sm TGR inh 44.7µM, HCV inhibitor inconclusive and FMDV inh inactive.
`CCc1ccc(Nc2n[n+](-c3ccccc3)c(-c3ccc(N(CC)CC)cc3)s2)cc1` gave VACV Venus inh 11.2µM, HCMV antiviral -93.1, Vaccinia mCherry inconclusive, Sm TGR inh inactive, HCV inhibitor 11.2µM and FMDV inh inconclusive.
`CC1=C(CC/C(C)=N/NC(N)=S)C(C)(C)CCC1` gave HCMV antiviral inactive, Sm TGR inh inactive, HCV inhibitor 25µM and FMDV inh inactive.
Screening CC(=O)c1c(C)[nH]c(C(=O)OCc2ccc(Br)cc2)c1C returned VACV Venus inh inactive, HCMV antiviral inactive, Vaccinia mCherry inactive, Sm TGR inh inactive, HCV inhibitor 4.47µM and FMDV inh inactive.
Screening CCOC(=O)c1ccc(N2C(=O)c3n[nH]c(C)c3C2c2ccc(OC)cc2OC)cc1 (stereo not given) returned HCMV antiviral inactive, Sm TGR inh inactive, HCV inhibitor inactive and FMDV inh inconclusive.
Screening COc1ccc(CNS(=O)(=O)c2ccc3c(c2)CCN3C(=O)C2CC2)cc1 returned VACV Venus inh inactive, HCMV antiviral -62.2, Vaccinia mCherry inactive, Sm TGR inh inactive, HCV inhibitor inactive and FMDV inh inactive.
For COc1cccc2[nH]c3c(N4CCC5(CC4)OCCO5)ncnc3c12 the results were HCMV antiviral inactive, Sm TGR inh inactive, HCV inhibitor inactive and FMDV inh inactive.
For O=C(NCc1ccccc1Br)c1cccc2c1C(=O)c1ccc(N3CCOCC3)cc1S2(=O)=O the results were Sm TGR inh inactive and HCV inhibitor inactive.
For Cc1nnc(C)n1/N=C/c1ccccc1 the results were VACV Venus inh inactive, HCMV antiviral inactive, Vaccinia mCherry inactive, Sm TGR inh inactive, HCV inhibitor inactive and FMDV inh inactive.
For OCCC1CN(Cc2ccc3cc(Cl)ccc3n2)CCN1Cc1ccsc1 (stereo not given) the results were VACV Venus inh inactive, HCMV antiviral inactive, Vaccinia mCherry inactive, Sm TGR inh 35µM, HCV inhibitor inconclusive and FMDV inh inconclusive.
Screening Nc1c(C(=O)Nc2ccccc2)sc2nc(-c3ccco3)ccc12 returned HCMV antiviral inactive, Sm TGR inh 1µM, HCV inhibitor 11µM and FMDV inh inconclusive.
`CCC(Sc1nc2ccsc2c(=O)n1Cc1ccc(C(=O)O)cc1)C(=O)Nc1ccc(C)c(Cl)c1` (stereo not given) gave HCMV antiviral inactive, Sm TGR inh inactive, HCV inhibitor inactive and FMDV inh inactive.
`Cc1cc(=O)n2c(sc3ccccc32)c1C#N` gave VACV Venus inh inactive, HCMV antiviral -90.5, Vaccinia mCherry inactive, Sm TGR inh inactive, HCV inhibitor inactive and FMDV inh inactive.
COc1ccc(OCCCC(=O)OC(C)C(=O)Nc2cccc(C(C)=O)c2)cc1 (stereo not given) was read as VACV Venus inh inactive, HCMV antiviral inactive, Vaccinia mCherry inactive, Sm TGR inh inactive, HCV inhibitor inactive and FMDV inh inactive.
CCOc1ccccc1C1CC(c2ccc(F)cc2)Nc2nc(N)nn21 (stereo not given) was read as VACV Venus inh inactive, HCMV antiviral inactive, Vaccinia mCherry inactive, Sm TGR inh inactive, HCV inhibitor inactive and FMDV inh inactive.
For CC(OC(=O)COc1ccc(C#N)cc1)C(=O)c1ccccc1 (stereo not given) the results were VACV Venus inh inactive, HCMV antiviral inactive, Vaccinia mCherry inactive, Sm TGR inh inactive, HCV inhibitor inactive and FMDV inh inactive.
Cn1c(=O)c2sccc2n(Cc2cccc(Br)c2)c1=O was read as VACV Venus inh inactive, HCMV antiviral inactive, Vaccinia mCherry inactive, Sm TGR inh inactive, HCV inhibitor 11µM and FMDV inh inactive.
Screening O=S(=O)(c1ccc(F)cc1)N1CCCC(c2nc(-c3ccc(F)cc3)no2)C1 (stereo not given) returned VACV Venus inh inactive, HCMV antiviral inactive, Vaccinia mCherry inactive, Sm TGR inh inactive, HCV inhibitor inconclusive and FMDV inh inactive.
CCCCN(C(=O)c1cccc(-n2cnnn2)c1)c1c(N)n(CC(C)C)c(=O)[nH]c1=O was read as HCMV antiviral inactive, Sm TGR inh inactive, HCV inhibitor inactive and FMDV inh inactive.
`CCSc1nnnn1-c1ccccc1` gave VACV Venus inh inactive, HCMV antiviral inactive, Vaccinia mCherry inactive[1.46 µM], Sm TGR inh inactive, HCV inhibitor inactive and FMDV inh inactive.
CN(C)c1ccc(N/C=C/C(=O)c2ccccc2)cc1 was read as HCMV antiviral inactive, Sm TGR inh inactive, HCV inhibitor inactive and FMDV inh 10µM.
Screening CC(C)CNc1c2c(nc3ccccc13)CCC2 returned VACV Venus inh inconclusive, HCMV antiviral -68, Vaccinia mCherry inactive, Sm TGR inh inactive, HCV inhibitor inconclusive and FMDV inh inconclusive.
For O=C(N/N=C/c1sc(N2CCOCC2)nc1-c1ccccc1)c1ccccc1F the results were VACV Venus inh inactive, Vaccinia mCherry inactive, Sm TGR inh inactive, HCV inhibitor inconclusive and FMDV inh inconclusive.
For COc1ccc(N2CCN(C3CCCN(S(=O)(=O)c4ccccc4)C3)CC2)cc1 (stereo not given) the results were VACV Venus inh inactive, HCMV antiviral inactive, Vaccinia mCherry inactive, Sm TGR inh inactive, HCV inhibitor inactive and FMDV inh inactive.
`Cc1nc2nc(SCC(=O)NCc3ccco3)nn2c(C)c1Cc1c(F)cccc1Cl` gave VACV Venus inh inactive, HCMV antiviral inactive, Vaccinia mCherry inconclusive, Sm TGR inh 50.1µM, HCV inhibitor inactive and FMDV inh inconclusive.
For Cc1c(-c2ccc(Br)cc2)[n+](=O)c2c(n1[O-])CCCC2 the results were VACV Venus inh inactive, HCMV antiviral inactive, Vaccinia mCherry inactive, Sm TGR inh inactive, HCV inhibitor inactive and FMDV inh inactive.
